Source: PubChem BioAssay
CYP2C9 inhib – inhibitors of human CYP2C9; CYP2C9 Supersomes, luciferin-H conversion, luminescence; inhibition, % at 5 µM; 96,000 tested, 20% active; AID 777;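 active means blocking of liver enzyme CYP2C9 beyond about 50% at 5 µM, limit read from the data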
CYP2C9 activ – CYP2C9 (human) activation; recombinant CYP2C9, luciferin-H conversion, luminescence; active compounds read high; factor 1 = untreated enzyme, 0 = blocked; activation factor at 5 µM; 96,000 tested, 1.4% active; AID 1024;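 active means activation factor of 2 or more for CYP2C9 at a 5 µM dose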;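 further: 0 = sulfaphenazole-blocked wells and 1 = vehicle-only wells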
CYP2C19 activ – increases human CYP2C19 enzyme activity | recombinant CYP2C19, luciferin-H EGE luminescence; active compounds read high; 0 = fully inhibited enzyme, 1 = untreated enzyme | activation factor at 5 µM | 96,000 tested, under 10 active;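 active means activation factor of at least 2 at 5 µM in the primary screen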;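 further: 0 = wells with 2.5 mM tranylcypromine and 1 = vehicle-only wells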
Target sequence (P33261 whole entry, looked up): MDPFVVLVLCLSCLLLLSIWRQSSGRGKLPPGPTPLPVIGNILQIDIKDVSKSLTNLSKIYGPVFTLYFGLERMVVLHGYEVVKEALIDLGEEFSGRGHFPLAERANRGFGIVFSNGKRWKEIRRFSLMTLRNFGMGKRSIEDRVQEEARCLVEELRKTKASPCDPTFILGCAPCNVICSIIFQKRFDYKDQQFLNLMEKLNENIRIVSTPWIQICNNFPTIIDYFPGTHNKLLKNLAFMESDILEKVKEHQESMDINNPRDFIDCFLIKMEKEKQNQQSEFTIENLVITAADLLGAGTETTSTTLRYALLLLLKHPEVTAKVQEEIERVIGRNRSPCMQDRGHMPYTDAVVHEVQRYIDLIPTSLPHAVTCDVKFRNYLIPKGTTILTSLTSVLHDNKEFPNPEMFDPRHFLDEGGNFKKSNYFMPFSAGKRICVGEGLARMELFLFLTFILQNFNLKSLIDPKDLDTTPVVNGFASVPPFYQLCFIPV
Cav3 T inh – inhibitors of human Cav3.2 T-type calcium channel; AID 449739; 100,000 tested, 4% active; B-score at 10 µM; O95180; Cav3.2-expressing cells, Fluo-4 calcium fluorescence FDSS; active compounds read low;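 active means single-dose well whose peak fluorescence ratio is a statistical outlier from its plate by either plate-standardised score or position-corrected B-score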
CYP2C19 inh – inhibitors of human CYP2C19; P33261; AID 778; CYP2C19 Supersomes, luciferin-H EGE luminescence, 30 min; inhibition, % at 5 µM; 96,000 tested, 21% active;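 active means CYP2C19 inhibition above a set limit at 5 µM in the primary screen, cut at about 50% in these data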;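 further: plate controls were negative control wells for no effect and 2.5 mM tranylcypromine positive control for full effect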
Starred values were filed as active, the others as inactive; . = no result shown. This is a sample that favours compounds with a hit; in the whole collection about 27% have one here.

SMILES	CYP2C9 inhib	CYP2C9 activ	CYP2C19 activ	Cav3 T inh	CYP2C19 inh
COc1ccccc1[C@@H]1C(c2cccc(Cl)c2)=NN(c2ccc(Br)cc2)[C@H]1C(=O)N1CCOC1=O	.	.	.	0.14	.
O=C(NCCCN1CCc2ccccc2C1)Nc1ccc(Cl)cc1	4	1	0.9	-1.3	13
O=C(Nc1ccc(Nc2ccccc2)cc1)C1CC1	50*	0.5	0.4	-1.7	59*
CCOC(=O)C1C(=O)NC(SC)=C(C#N)C1c1ccccc1F (configuration not stated)	42	0.6	0.1	-4.9*	91*
NC(=O)c1c(NC(=O)CSc2nnc(Cc3ccccc3)n2Cc2ccco2)sc2c1CCC2	64*	0.4	0.8	-4.3	25
C=CCn1c(SCc2nc(N)nc(N3CCCCC3)n2)nnc1-c1ccco1	13	0.9	0.4	1.3	59*
CC(C)C(NS(=O)(=O)c1cccs1)C(=O)N1CCc2ccccc2C1 (configuration not stated)	43	0.6	0.2	.	79*
c1ccc(-c2ccc(C(c3ccccc3)n3ccnc3)cc2)cc1 (configuration not stated)	.	.	.	-3.8	.
CCOC(=O)N1CCN(C(=O)c2cccc(OC)c2OC)CC1	-11	1.1	0.7	0.042	28
Cc1c(C(=O)NCc2cccnc2)oc2c1C(=O)CC(C)(C)C2	56*	0.4	0.2	0.92	80*
COc1ccc(C2Nc3ccccc3C(=O)N2Cc2ccccc2)cc1CSc1ccccn1 (configuration not stated)	23	0.8	0.9	.	7
Cc1cc(C)c2c(N)c3ccccc3nc2n1	-3	1	1.1	0.45	-8
O=C1CN(C(=O)c2ccc(Br)o2)C(c2ccccc2)c2cc(Cl)ccc2N1 (configuration not stated)	100*	0	0.1	-4.5*	86*
CC1CCCCN1S(=O)(=O)c1cccc2cccnc12 (configuration not stated)	-289	3.9*	0.2	0.45	79*
O=C(COC(=O)c1ccccn1)NCCCc1ccccc1	16	0.8	0.6	-0.29	38
CC1CCN(c2ccc(C(=O)N3CCOCC3)cc2[N+](=O)[O-])CC1	-3	1	1	0.89	-3
COc1ccc(-n2cnc3cc(NC(=O)c4ccco4)ccc32)cc1	-3	1	0.8	-0.0094	20
c1ccc(-c2nc(N3CCCCCC3)nc(-n3ccnc3)n2)cc1	3	1	0.8	-0.059	22
O=C(Cc1ccc2c(c1)OCCO2)c1c(O)cc(O)cc1O	96*	0	0.1	-1.5	94*
CCc1nnc(NC(=O)CCC(=O)N2CCN(c3ccccn3)CC2)s1	-9	1.1	1	.	0
Cc1ccc(-c2nn3c(C)nnc3c3ccccc23)cc1S(=O)(=O)N1CCN(CCO)CC1	16	0.8	1	2.5	2
C=CCN(CC=C)S(=O)(=O)c1ccc2nsnc2c1	4	1	0.5	-0.54	49
CCSc1ccc2nnc(-c3ccc(F)cc3)n2n1	4	1	0.8	0.6	22
Cc1cc(C)n(-c2nnc(C)n2/N=C/c2ccccc2O)n1	9	0.9	0.8	.	16
Cc1ccc(C(=O)Nc2cccc(Oc3ccccc3)c2)o1	35	0.7	0.7	.	30
SMILES	CYP2C9 inhib	CYP2C9 activ	CYP2C19 activ	Cav3 T inh	CYP2C19 inh
Cc1cc(C(=O)COC(=O)C2=NNC(=O)CC2)c(C)n1-c1cccc(C(F)(F)F)c1	81*	0.2	0.2	0.23	78*
CCOC(=O)c1c2ccc(OCC(=O)N/N=C/c3ccc(C)cc3)cc2n2ccccc12	65*	0.3	0.6	.	36
CCOC(=O)c1sc2nc(CSc3nc4ccccc4n3CC)[nH]c(=O)c2c1C	68*	0.3	0.6	-0.026	44
O=C(Cn1c(=O)c2c(ncn2Cc2ccccc2)n(Cc2ccccc2)c1=O)N1CCCC1	49	0.5	0.3	0.85	67*
Cc1ccc(C2Nc3ccc4ccccc4c3C3=C2C(=O)CC(C)(C)C3)o1 (configuration not stated)	.	.	.	-0.33	.
CC(C)CNC(=S)NC1CCCC1	20	0.8	0.6	0.41	35
Cn1ccs/c1=N\S(=O)(=O)c1ccc(F)cc1	-62	1.6	0.7	0.87	33
Cc1cc(-c2ccccc2)nc(N(C)NC(=O)c2ccc(Cl)cc2)c1S(C)(=O)=O	40	0.6	1	0.77	2
Cc1ccc(S(=O)(=O)NCC(C)NS(=O)(=O)c2ccc(C)cc2)cc1 (configuration not stated)	-15	1.1	0.7	.	33
COC1(OC)C(/C=C/c2ccc(Cl)cc2)C(C#N)(C#N)C1(OC)OC (configuration not stated)	.	.	.	-1.4	.
COC(=O)c1cc2sccc2n1Cc1nc(-c2cccc(Cl)c2)oc1C	46	0.5	0.8	-0.2	16
Cn1c(CSc2nc3ccc(Br)cc3[nH]2)nc2ccccc21	23	0.8	0.2	-0.035	82*
COc1ccccc1NC(=O)c1cc2n(n1)C(C(F)(F)F)CC(c1ccc3c(c1)OCO3)N2 (configuration not stated)	75*	0.2	0.2	-1	81*
CCCCCCCCCCCCN1[C@@H](CC(=O)O)c2cc(F)ccc2S1(=O)=O	.	.	.	-1.5	.
O=C(Nc1nnc(SCc2ccc(Cl)cc2)s1)C1CCCO1 (configuration not stated)	73*	0.3	0.5	-2.3	49
COc1ccc(CCNC(=O)c2c[nH]c3ccccc3c2=O)cc1OC	29	0.7	0.5	0.89	50*
Cc1noc(C)c1CSc1nnc(-c2ccncc2)n1-c1ccc(Cl)c(Cl)c1	59*	0.4	0.2	.	84*
CCN(CC)S(=O)(=O)c1cccc(C(=O)N2CCCCC2)c1	-14	1.1	1	0.11	-1
C=CCn1c(SCc2ccc(OC)cc2)nnc1-c1cccnc1	46	0.5	0.2	0.3	77*
O=C(O)c1ccccc1C(=O)NCC(O)COCC1CC=CCC1 (configuration not stated)	13	0.9	0.1	0.62	92*
N#Cc1c(/N=C/c2ccco2)oc(-c2ccccc2)c1-c1ccccc1	73*	0.3	0.5	.	49
CCCCCCCN1N=C(C)C(C(=O)c2ccccc2)C1=O (configuration not stated)	94*	0.1	0.9	.	8
COc1ccc(S(=O)(=O)NCCOc2ccccc2)cc1OC	-186	2.9*	0	1.5	100*
CC(C)CNC(=O)COC(=O)c1cc(Cl)cc(Cl)c1N	-94	1.9	0.3	-2	66*
CCN(CC)CC(=O)NCc1cc(-c2ccc(OC)cc2)no1	16	0.8	0.8	.	18
O=C(O)c1cc(-c2ccncc2)nc2ccc(S(=O)(=O)N3CCOCC3)cc12	60*	0.4	0.9	0.05	7
